SMILES strings stand for the structures. Records with an inconclusive call do not appear. The source made the active and inactive calls. Unless noted, calls follow the shape of the dose curve; as a rule, active = well fitted curve in the direction sought with a large enough effect; inconclusive = small, poorly fitted or top-dose-only effect, or another doubt; inactive = no such curve, though single readings can be large; an effect the other way counts as inactive or inconclusive.

A short description of assay [1]: P-glycoprotein substrates identified in KB-8-5-11 adenocarcinoma cell line, qHTS therapeutic library screen (AID 1346987). Also: potency is read from the fitted curve at half-maximal effect; nearly all actives have a fitted effect of over 65% in size. In outline:
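KB-8-5-11: colchicine-selected sub-line of KB-3-1 over-expressing P-gp; assay medium lacked colchicine. 72 h drug exposure at 37 degree C, CellTiter-Glo.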
Background: qHTS replaces the single test concentration by a dilution series.

Assay [2] deals with Zika virus NS2B-NS3 protease (unlinked complex). The experiment in a line: Primary screen GU Rhodamine qHTS for Zika virus inhibitors: Unlinked NS2B-NS3 protease assay (AID 1347159). Also: nearly all actives have a fitted effect of over 60% in size. Also: potency is read from the fitted curve at half-maximal effect. The procedure, abridged:
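Percent inhibition derives from the 15-min fluorescence change (ex 480, em 540 nm), normalized to no-enzyme and no-inhibitor wells. Reactions contained 25 nM NS2B-NS3 complex and 1.5 microM substrate in 10 mM Tris-HCl pH 8.0.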

For assay [3], the system named is Zika virus NS2B-NS3 protease (linked construct). The experiment in a line: Primary screen NINDS Rhodamine qHTS for Zika virus inhibitors (AID 1347160). Also: nearly all actives have a fitted effect of over 55% in size. In outline: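 In 10 mM Tris-HCl pH 8.0 containing 0.01% Tween 20, linked NS2B-NS3 protease (25 nM final) is exposed to test compounds for 15 min. Cleavage of 1.5 microM Rhodamine110 substrate is tracked by fluorescence over 15 min.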

The target in assay [4] is Calcium and integrin-binding protein 1 (Homo sapiens) (UniProt Q99828). As to the kind of experiment: Primary qHTS for Identification of Calcium Integrin Binding Protein 1 (CIB1) Competitor (AID 1508620).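 Also: GST tagged CIB1 binding a fluorescein labelled alphaIIb integrin peptide tracer; top concentration of the series differs between compounds; % is scaled to controls: 0 for no effect and ±100 for the full control effect.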 In outline:
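Fluorescence polarization competition: CIB1-GST (1 uM final) preincubated with compound 15 min at room temperature, then FITC-labeled alphaIIb peptide (100 nM final) added for another 15 min. Polarization read at Ex 480/Em 540.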

Assay [5] in a line: Primary qHTS for inhibitors of nuclear receptor binding SET domain protein 2 (NSD2) in an isogenic RCH-ACV NSD2 p.E1099K mutant (9B) (AID 1645876). Also: potency is read from the fitted curve at half-maximal effect; nearly all actives have a fitted effect of over 70% in size.
The nature of assay [6]: Primary qHTS for inhibitors of nuclear receptor binding SET domain protein 2 (NSD2) in an RCH-ACV wild type WT cells (2C) (AID 1645877). Also: potency is read from the fitted curve at half-maximal effect; nearly all actives have a fitted effect of over 70% in size.
Assay [7] concerns the target Glutathione peroxidase 1 (Homo sapiens) (UniProt P07203). The experiment in a line: Primary qHTS Assay for Inhibitors of Recombinant Selenoprotein Glutathione Peroxidase 1 (GPX1) (AID 1845191). Also: nearly all actives have a fitted effect of over 65% in size. Also: potency is read from the fitted curve at half-maximal effect. In outline:
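Recombinant GPX1 (10 nM final) was preincubated with compound for 30 min at room temperature, then reacted with 1 mM GSH, 0.5 mM CHP, 0.5 mM NADPH and 100 nM glutathione reductase; NADPH fluorescence (340/450 nm) was read at 0 and 15 min.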

The target in assay [8] is Luciferin 4-monooxygenase (Photinus pyralis) (UniProt P08659). The experiment in a line: Primary firefly luciferase (FLuc) qHTS assay for identification of artifact compounds. (AID 1845220). Also: nearly all actives have a fitted effect of over 60% in size. The procedure, abridged: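 In this counter-screen for luciferase artifacts, test compounds met substrate (10 uM each luciferin and ATP) before 10 nM enzyme started the reaction. Light output was measured 5 min later.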

The test system of the next assay is HeLa. The experiment in a line: Primary qHTS to identify gynecologic anti-cancer compounds using libraries of approved drugs and bioactive compounds (AID 1345084). Also: nearly all actives have a fitted effect of over 55% in size. Also: potency is read from the fitted curve at half-maximal effect. The following applies: Gynecologic cancer cell panel viability, ATPlite luminescence, 48 h; series mostly up to 57.5 µM. In outline:
(§1)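 In this quantitative HTS, cell killing is estimated from loss of ATP-dependent luciferase light. Cells see five compound concentrations over a 48 h exposure.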

A further assay deals with Hek293T. The assay is described as above. To be noted: Gynecologic cancer cell panel viability, ATPlite luminescence, 48 h, control line for the selectivity index; series mostly up to 57.5 µM. In outline:
as §1

The subject of the next assay is OV90. The description is as above. The following applies: Gynecologic cancer cell panel viability, ATPlite luminescence, 48 h; series mostly up to 57.5 µM. The procedure, abridged: as §1
For orientation: Cellular ATP, detected with luciferase, serves as a proxy for viable cell number.

Assay [9] concerns the target Phospholipid hydroperoxide glutathione peroxidase GPX4 (Homo sapiens) (UniProt P36969). As to the kind of experiment: Primary qHTS Assay for Inhibitors of Recombinant Selenoprotein Glutathione Peroxidase 4 (GPX4) (AID 1845192). Also: nearly all actives have a fitted effect of over 65% in size. Also: potency is read from the fitted curve at half-maximal effect. To be noted: outcome: dose series up to 50 µM unless noted. The procedure, abridged: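 GR-coupled readout: 100 nM GR, 1 mM GSH, 0.5 mM NADPH; NADPH fluorescence (ex 340/em 450 nm) read at t=0 and after 15 min RT. GPX4 200 nM, preincubated 30 min with compound; substrate 0.5 mM CHP.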

The nature of assay [10]: Primary redox qHTS assay for identification of artifact compounds. (AID 1845223).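 Also: 0% = DMSO and 100% = reference compound.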 The procedure, abridged: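 Amplex Red (25 uM) and HRP (250 mU/mL) in HBSS, with compounds for 15 min, then 250 uM DTT for 30 min, room temperature, dark. Fluorescence 525/598 nm read; normalized to DMSO and 10 uM DA3003; Hill fit.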
For another assay, the system named is Tov112D. As to the kind of experiment: Primary qHTS to identify gynecologic anti-cancer compounds using libraries of approved drugs and bioactive compounds (AID 1345084). Also: nearly all actives have a fitted effect of over 55% in size. Also: potency is read from the fitted curve at half-maximal effect. To be noted: Gynecologic cancer cell panel viability, ATPlite luminescence, 48 h; series mostly up to 57.5 µM. The procedure, abridged:
as §1

Assay [11] can be described thus: qHTS drug screen for cell cycle checkpoint inhibitors in PARPi-resistant BRCA-mutant ovarian cancer cell lines. (AID 1963452; calls by dose curve). To be noted: PEO1/OlaR viability, CellTiter-Glo luminescence, 96 h, stronger effect = lower value. The procedure, abridged:
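PEO1, PEO4 and PEO1/OlaR ovarian cancer cells, 600 per well, exposed 96 h at 37C to a dilution series. Viability read by CellTiter-Glo luminescence, normalized to DMSO and empty wells; activity summarized as Z-AUC.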

For assay [12], the system named is Nanoluciferase (engineered Oplophorus gracilirostris luciferase). The experiment in a line: Primary Nanoluciferase (NLuc) qHTS assay for identification of artifact compounds. (AID 1845222).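 Also: NLuc secreted into diluted conditioned medium of S16 cells; 0% = DMSO and -100% = no enzyme.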 In outline:
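Using secreted nanoluciferase in S16 culture medium (0.22 um filtered, 1:55 dilution), compounds were preincubated 15 min at RT. Signal was generated with Nano-Glo reagent (1:100) over 5 min.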

Another assay concerns JEG-3. The experiment in a line: Primary qHTS to identify gynecologic anti-cancer compounds using libraries of approved drugs and bioactive compounds (AID 1345084). Also: nearly all actives have a fitted effect of over 55% in size. Also: potency is read from the fitted curve at half-maximal effect. To be noted: Gynecologic cancer cell panel viability, ATPlite luminescence, 48 h; series mostly up to 57.5 µM. In outline: as §1

Sequence of Glutathione peroxidase 1 (Homo sapiens) (P07203 whole entry, looked up): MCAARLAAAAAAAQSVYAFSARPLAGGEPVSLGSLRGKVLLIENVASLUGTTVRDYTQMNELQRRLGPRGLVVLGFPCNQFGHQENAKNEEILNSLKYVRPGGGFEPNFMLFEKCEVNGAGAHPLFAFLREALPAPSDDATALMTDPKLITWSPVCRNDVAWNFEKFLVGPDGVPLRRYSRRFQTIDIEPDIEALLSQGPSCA
Sequence of Calcium and integrin-binding protein 1 (Homo sapiens) (Q99828 whole entry, looked up): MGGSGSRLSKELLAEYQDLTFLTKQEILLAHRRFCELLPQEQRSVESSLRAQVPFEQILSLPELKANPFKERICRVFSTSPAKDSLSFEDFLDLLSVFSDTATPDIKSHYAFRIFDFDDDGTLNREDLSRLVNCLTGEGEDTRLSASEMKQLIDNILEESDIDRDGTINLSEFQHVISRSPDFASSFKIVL
Sequence of Phospholipid hydroperoxide glutathione peroxidase GPX4 (Homo sapiens) (P36969 whole entry, looked up): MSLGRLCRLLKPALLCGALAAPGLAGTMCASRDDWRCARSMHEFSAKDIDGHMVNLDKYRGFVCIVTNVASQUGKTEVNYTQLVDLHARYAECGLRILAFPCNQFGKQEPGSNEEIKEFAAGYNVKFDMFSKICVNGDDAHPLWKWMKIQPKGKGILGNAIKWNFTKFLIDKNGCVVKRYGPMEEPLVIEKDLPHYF

For the compound `COc1cc2nc(N3CCN(C)CC3)nc(NC3CCN(Cc4ccccc4)CC3)c2cc1OC`, the Potency in assay [1] was 16.4 µM (active); in assay [5], 6.49 µM (active); in assay [6] it was 5.78 µM (active); in the assay on OV90, 22.4 µM (active). The Potency entry (in assay [2]; in assay [3]; in assay [7]; in assay [8]; in the assay on HeLa; with Hek293T) was “inactive” each time. In addition, the result in assay [4] was inactive.
In the case of `CC1=CC(=O)[C@@]2(C(C)C)C[C@@H]12`, the Potency in assay [2] is 2.51 µM (active). Besides, the outcome in assay [4] was inactive. For the same compound, the Potency entry (in assay [7]; in assay [9]; in assay [8]; in assay [10]; in the assay on OV90; in the assay with Tov112D) was “inactive” each time.
For the compound `COc1ccc(-c2cc(C(O)C3CCCCN3)c3ccccc3n2)cc1` (stereo unspecified), the Potency in assay [1] was 20.6 µM (active); in assay [5] it was 7.42 µM (active); in [6], 4.68 µM (active); in assay [7], 20.2 µM (active); in [9], 22.7 µM (active); in the assay with OV90, 31.6 µM (active). Moreover, the Potency entry in [2], in assay [3], in assay [8] and in assay [10] was “inactive” each time. Moreover, the result in [4] was inactive. For the same compound, the Z-AUC in [11] is -0.506 (inactive); in assay [11] (measured here: PEO1 parental Z-AUC), -0.864; in assay [11] (measured here: PEO4 Z-AUC), -0.334.
Take `CC(=O)Nc1nc2c(Oc3cc(-c4ccc(C(F)(F)F)cc4)ncn3)cccc2s1`: the outcome in assay [4] was inactive. Also, the Potency in assay [5] is 6.49 µM (active); in assay [6], 4.09 µM (active). The Potency result (in assay [7]; in assay [9]; in [8]; in assay [12]; in [10]; in the assay with JEG-3) was “inactive” each time. Besides, the Potency result in the assay with Tov112D was “inactive”.
As to `CCOP(=O)(Cc1ccc(C(=O)Nc2ccc(Br)cc2C#N)cc1)OCC`, the Potency entry (in assay [2]; in [7]; in [9]; in assay [8]; in the assay with HeLa; in the assay on Hek293T) was “inactive” in each case. Further, the Potency entry in the assay with JEG-3, in the assay with OV90 and with Tov112D was “inactive” throughout. Besides, in assay [4], the outcome was inactive.
For the compound `CC[C@]1(O)C[C@H]2CN(CCC3C(=Nc4ccccc43)[C@@](C(=O)OC)(c3cc4c(cc3OC)N(C)[C@H]3[C@@](O)(C(N)=O)[C@H](O)[C@]5(CC)C=CCN6CC[C@]43[C@@H]65)C2)C1` (stereo partly specified), the Potency in [1] is 3.66 µM (active); in assay [5], 0.0515 µM (active); in assay [6], 0.023 µM (active); in the assay on HeLa, 0.398 µM (active); in the assay with JEG-3 it was 0.1 µM (active); in the assay on OV90, 5.01 µM (active). Moreover, the Potency in the assay on Tov112D was 0.1 µM (active). Besides, the Potency entry in [3], in assay [9], in [8] and in assay [12] was “inactive” each time. In [4], the outcome was inactive.
For `Fc1ccc(C2CCNC[C@H]2COc2ccc3c(c2)OCO3)cc1` (stereo partly specified), the Potency result (in assay [2]; in [9]; in assay [8]; in [12]; in assay [10]; with HeLa) was “inactive” throughout. The Potency result with Hek293T, with JEG-3 and with Tov112D was “inactive” throughout. For the same compound, the outcome in assay [4] was inactive. Moreover, the figures for the Potency in [5] and in [6] were 18.3 µM (active) and 11.5 µM (active), respectively.
On to `N#Cc1ccc(-c2ccc(NC(=O)Nc3ccc(-c4ccnc5nc[nH]c45)cc3)cc2)cc1`, for which the Potency result in assay [3], in assay [8], in assay [12] and in [10] was “inactive” each time.

The values above are taken from PubChem BioAssay (NCATS).
